In PubChem BioAssay (EPA / NIEHS):
The source made the active and inactive calls. The calls were made as follows: active = hit-call score of the fitted dose curve at least 0.9, where 1 is the maximum; inactive = score below 0.9.

Read-out: Vascular cell adhesion molecule 1 (VCAM1), VCAM1 (gene 7412)
Assay: BSK_hDFCGF_VCAM1: BioMAP Diversity Plus: hDFCGF Assay for Vascular cell adhesion molecule 1 (VCAM1) Biomarker Activity (AID 2283065)
Conditions: primary human foreskin fibroblasts; actives raise or lower the signal
Description: BSK_hDFCGF is a cell-based, multiplexed-readout assay that uses foreskin fibroblast, a human skin primary cell, with measurements taken at 24 hours after chemical dosing in a 96-well plate.BSK_hDFCGF_VCAM1 is an assay component measured in the BSK_hDFCGF assay. It measures VCAM-1 antibody related to regulation of gene expression using ELISA technology.Data from the assay component BSK_hDFCGF_VCAM1 was analyzed into 1 assay endpoint. This assay endpoint, BSK_hDFCGF_VCAM1, was analyzed with bidirectional fitting relative to DMSO as the negative control and baseline of activity. Using a type of binding reporter, gain or loss-of-signal activity can be used to understand changes in the signaling as they relate to the gene VCAM1. Furthermore, this assay endpoint can be referred to as a primary readout, because this assay has produced multiple assay endpoints where this one serves a signaling function. To generalize the intended target to other relatable targets, this assay endpoint is annotated to the cell adhesion molecules intended target family, where the subfamily is Immunoglobulin CAM.
The levels of cell surface (or secreted, indicated by the prefix "s") biomarker endpoints were measured by ELISA. Overt cytotoxicity to cells in confluent adherent cultures (all systems other than the BT system) was assessed by measuring total protein levels using sulforhodamine B (SRB) staining in parallel cultures at the time of biomarker measurements, indicated as SRB endpoints. For proliferation assays for adherent cell types, individual cell types are cultured at sub-confluence and relative cell numbers quantified by SRB staining at time points optimized for each system (48 h: 3C and CASM3C systems; 72 h: BT and HDF3CGF systems; 96 h: SAg system). SRB was performed by staining cells with 0.1% SRB after fixation with 10% TCA and reading wells at 560 nm.Viability and proliferation of PBMC (T cells) was quantified by Alamar Blue reduction for the SAg and BT systems. For PBMC viability (referred to as PBMC Cytotoxicity within the assay endpoint names), cells were plated (75,000/well in a 96-well plate) and then chemical samples added for 1 h before addition of activators, SEB and TSST-1 (20 ng/mL final concentration each). Cells were incubated for 90 h. Then, Alamar Blue (20 uL/well) (Invitrogen, Cat DAL1100) was added for 6 h, and the plates were read with a fluorescence microplate reader at 546/580 nm (excitation/emission). For PBMC proliferation, cells were plated and activated as above but incubated for only 16 h prior to addition of Alamar Blue. Plates were read after 6 h.

**Q.** How did the AC50 turn out when `CC(C)(COC(=O)c1ccccc1)COC(=O)c1ccccc1` was run?
**A.** Its AC50 is 16.1 µM (active).

**Q.** For `C#C[C@]1(O)CC[C@H]2[C@@H]3CCC4=Cc5oncc5C[C@]4(C)[C@H]3CC[C@@]21C`, which AC50 is on record?
**A.** Its AC50 is 20 µM (active).

**Q.** `O=C(O)c1cn(-c2ccc(F)cc2)c2cc(N3CCNCC3)c(F)cc2c1=O` was tested. Which outcome did it give?
**A.** Its outcome is “inactive”.

**Q.** `C=CCOC(=O)CCC1CCCCC1` was tested. Which outcome did it give?
**A.** Its outcome is “inactive”.

**Q.** For `CCCCCCCCCC=O`, which outcome is on record?
**A.** Its outcome is “inactive”.

**Q.** For `CC(=O)[C@H]1CC[C@H]2[C@@H]3CC=C4C[C@@H](O)CC[C@]4(C)[C@H]3CC[C@]12C`, which outcome is on record?
**A.** Its outcome is “inactive”.

**Q.** For `NCCNCCN`, which outcome is on record?
**A.** Its outcome is “inactive”.

**Q.** How did the outcome turn out when `O=C(O)c1ccc([N+](=O)[O-])cc1` was run?
**A.** Its outcome is “inactive”.

**Q.** How did the outcome turn out when `CC[Si](OC(C)=O)(OC(C)=O)OC(C)=O` was run?
**A.** Its outcome is “inactive”.

**Q.** Which outcome does the source give for `COC(=O)c1ccc(C)cc1` here?
**A.** The outcome was “inactive”.

**Q.** Which outcome does the source give for `O=C(O)c1cn(C2CC2)c2cc(N3CCNCC3)c(F)cc2c1=O` here?
**A.** Its outcome is “inactive”.

**Q.** How did the AC50 turn out when `BrC1CCC(Br)C(Br)CCC(Br)C(Br)CCC1Br` (stereo not given) was run?
**A.** Its AC50 is 4.68 µM (active).

**Q.** For `N#Cc1ccc(CC(=NNC(=O)Nc2ccc(OC(F)(F)F)cc2)c2cccc(C(F)(F)F)c2)cc1`, which outcome is on record?
**A.** The outcome was “inactive”.

**Q.** For `Nc1cc([N+](=O)[O-])ccc1O`, which outcome is on record?
**A.** The outcome was “inactive”.

**Q.** How did the outcome turn out when `O=[N+]([O-])c1cc(C(F)(F)F)ccc1Cl` was run?
**A.** The outcome was “inactive”.

**Q.** Which outcome does the source give for `Cc1cc(C2(c3cc(C)c(O)cc3C)OS(=O)(=O)c3ccccc32)c(C)cc1O` here?
**A.** The outcome was “inactive”.

**Q.** Which outcome does the source give for `c1ccc2sc(SN(C3CCCCC3)C3CCCCC3)nc2c1` here?
**A.** Its outcome is “inactive”.

**Q.** How did the outcome turn out when `C=C[Si](OCC)(OCC)OCC` was run?
**A.** The outcome was “inactive”.

**Q.** How did the outcome turn out when `O=C1CCCCCCCCCCCCCCO1` was run?
**A.** The outcome was “inactive”.

**Q.** `CC(=O)OCCC(C)CC(C)(C)C` (stereo not given) was tested. Which outcome did it give?
**A.** The outcome was “inactive”.

**Q.** For `CC(=O)/C=C/C1=C(C)CCCC1(C)C`, which outcome is on record?
**A.** Its outcome is “inactive”.

**Q.** With `Cc1ccc(Nc2ccc(O)c3c2C(=O)c2ccccc2C3=O)cc1` as the molecule, how does the outcome read?
**A.** Its outcome is “inactive”.

**Q.** How did the AC50 turn out when `CCCCC/C=C/C=C/C=O` was run?
**A.** The AC50 was 6.87 µM (active).

**Q.** How did the outcome turn out when `Nc1cc([N+](=O)[O-])ccc1Cl` was run?
**A.** Its outcome is “inactive”.

**Q.** `O=C1OC2(c3cc(Br)c(O)c(Br)c3Oc3c2cc(Br)c(O)c3Br)c2c(Cl)c(Cl)c(Cl)c(Cl)c21` was tested. Which AC50 did it give?
**A.** Its AC50 is 4.38 µM (active).

**Q.** For `CC(C)Oc1ccccc1O`, which outcome is on record?
**A.** The outcome was “inactive”.

**Q.** For `COc1cc(C=O)ccc1OC(=O)C(C)C`, which outcome is on record?
**A.** The outcome was “inactive”.

**Q.** How did the AC50 turn out when `CCn1c2ccccc2c2cc(N)ccc21` was run?
**A.** The AC50 was 0.855 µM (active).

**Q.** For `CCCCC(CC)COCCC#N` (stereo not given), which AC50 is on record?
**A.** The AC50 was 7.05 µM (active).

**Q.** How did the outcome turn out when `CC(=O)O[C@]1(C(C)=O)CC[C@H]2[C@@H]3C[C@H](C)C4=CC(=O)CC[C@]4(C)[C@H]3CC[C@@]21C` was run?
**A.** The outcome was “inactive”.

**Q.** For `CNC[C@H](O)c1cccc(O)c1`, which outcome is on record?
**A.** Its outcome is “inactive”.

**Q.** How did the AC50 turn out when `CC1CCC(C(C)CS)CC1S` (stereo not given) was run?
**A.** The AC50 was 2.78 µM (active).

**Q.** For `Cc1ccc(O)c(C(C)(C)C)c1`, which AC50 is on record?
**A.** Its AC50 is 39.1 µM (active).

**Q.** How did the outcome turn out when `CCC(=O)OCc1ccccc1` was run?
**A.** Its outcome is “inactive”.

**Q.** For `CN(CCOc1ccc(CC2SC(=O)NC2=O)cc1)c1ccccn1` (stereo not given), which outcome is on record?
**A.** Its outcome is “inactive”.

**Q.** With `Cc1ccc2n[nH]nc2c1` as the molecule, how does the outcome read?
**A.** Its outcome is “inactive”.

**Q.** Which outcome does the source give for `C[C@H]1C[C@@H]2[C@H]([C@@H](O)C[C@@]3(C)[C@H]2CC[C@]3(O)C(=O)CO)[C@@]2(C)C=CC(=O)C=C12` here?
**A.** Its outcome is “inactive”.

**Q.** Which AC50 does the source give for `CC1COc2ccccc2N1C(=O)C(Cl)Cl` (stereo not given) here?
**A.** The AC50 was 1.78 µM (active).

**Q.** With `OC1OC[C@@H](O)[C@H](O)[C@H]1O` (stereo not given in full) as the molecule, how does the outcome read?
**A.** The outcome was “inactive”.

**Q.** With `O=C(O)C[C@H](O)C[C@H](O)/C=C/c1c(C2CC2)nc2ccccc2c1-c1ccc(F)cc1` as the molecule, how does the outcome read?
**A.** The outcome was “inactive”.
